# Experimental data from PubChem BioAssay AID1645838 (ICCB-Longwood Screening Facility, Harvard Medical School, 2021).
# Values joined by “and” are separate entries in the source; they are usually repeats but may differ in a detail not shown here. Identical values can stand only once. About 100 (5%) of roughly 2,000 compounds were called active. Rule as the data show it: active = z-score above about 2; inactive = the rest. This excerpt belongs to a sample that is enriched for actives. Where a structure was tested more than once in an assay, its records may differ in their call.
# Experiment: modulators of mitochondrial supercomplex assembly, cell-based, luminescence, Hoechst nuclei count (AID 1645838);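 also: control cybrid cells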;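 as to z-score: higher means more mitochondrial supercomplex formation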
# Conditions: Cells, luminescence/Hoechst cell count ratio, supercomplex reporter; for z-score: stronger effect = higher value; for cell count: measured here: cell number, Hoechst nuclei count
# [1] = library stock concentration (final well concentration not given) 80 uM
# [2] = library stock concentration (final well concentration not given) 400 uM
# [3] = library stock concentration (final well concentration not given) 2 mM
# [4] = library stock concentration (final well concentration not given) 10 mM
# [5] = library stock concentration (final well concentration not given) 46 uM
# [6] = library stock concentration (final well concentration not given) 278 uM
# [7] = library stock concentration (final well concentration not given) 1.67 mM
smiles,measurement,setting,value
C[C@@H](O)CCC[C@@H](O)/C=C/[C@@H]1[C@@H](CCCCCCC(=O)O)[C@@H](O)C[C@H]1O,z-score,,-0.0165 (inactive)
same,cell count,,5060
NC(=O)c1ccc2nc(-c3ccc(Oc4ccc(Cl)cc4)cc3)[nH]c2c1,z-score,[1],0.235 (inactive)
same,z-score,[2],0.636 (inactive)
same,z-score,[3],0.25 (inactive)
same,z-score,[4],2.04 (active)
same,cell count,[1],4680
same,cell count,[2],4440
same,cell count,[3],4560
same,cell count,[4],3840
NC(=O)c1ccc(-c2nc(-c3ccc4c(c3)OCCO4)c(-c3ccccn3)[nH]2)cc1,z-score,,0.107 (inactive)
same,cell count,,5540
NC(=O)c1ccc(-c2nc(-c3ccc4c(c3)OCO4)c(-c3ccccn3)[nH]2)cc1,z-score,,-0.0341 (inactive)
same,cell count,,5380
CCCCCCCCCCCSCC(=O)O,z-score,,-0.636 (inactive)
same,cell count,,5540
CCCCCC(=O)/C=C/C=O,z-score,,3.38 (active)
same,cell count,,4570
CCCCCC(O)/C=C/C=O (configuration not stated),z-score,,-0.635 (inactive)
same,cell count,,5350
CCCCCCCCCCCCCCCC(=O)NC(C)C,z-score,,-0.641 (inactive)
same,cell count,,5670
CCCCCC/C=C\CCCCCCCC(=O)OCC,z-score,,-0.872 (inactive)
same,cell count,,5340
Cc1ccc(C)c(-n2sc3cc(F)ccc3c2=O)c1,z-score,[5],-0.174 (inactive)
same,z-score,[6],-0.302 (inactive)
same,z-score,[7],-1.02 (inactive)
same,z-score,[4],1.44 (inactive)
same,cell count,[5],7370
same,cell count,[6],6230
same,cell count,[7],7150
same,cell count,[4],2660
CS(=O)(=O)N1CCc2c(-c3cnc(N)nc3)nc(N3CCOCC3)nc21,outcome,library stock 10 mM,inactive; censored for cell count
same,z-score,[1],-0.156 (inactive)
same,z-score,[2],0.294 (inactive)
same,z-score,[3],1.97 (active)
same,cell count,[1],5660
same,cell count,[2],4440
same,cell count,[3],2590
CC1=C(C(=O)Nc2ccccc2C)C(c2cccc([N+](=O)[O-])c2)C2=C(CCCC2=O)N1 (configuration not stated),z-score,[1],0.502 (inactive)
same,z-score,[2],0.355 (inactive)
same,z-score,[3],-0.0592 (inactive)
same,z-score,[4],0.0886 (inactive)
same,cell count,[1],4870
same,cell count,[2],4830
same,cell count,[3],4490
same,cell count,[4],4680
CCCCCCCCCCCCCCCCC/C=C\C(=O)O,z-score,,0.0429 (inactive)
same,cell count,,4620
CCCCCCCC/C=C\CCCCCCCC(=O)NCC,z-score,,0.358 (inactive)
same,cell count,,5660
CCCCCCCC(=O)OC[C@H](CO)OC(=O)CCCCCCC,z-score,,-0.0675 (inactive)
same,cell count,,5320
CCCCCc1ccc(C=CC(=O)Nc2ccccc2C(=O)O)cc1,z-score,[5],0.0102 (inactive)
same,z-score,[6],-0.157 (inactive)
same,z-score,[7],-0.383 (inactive)
same,z-score,[4],-0.45 (inactive)
same,cell count,[5],6840
same,cell count,[6],6660
same,cell count,[7],6860
same,cell count,[4],6620
CC(C)[C@H](C(=O)Nc1ccc(C(=O)NO)cc1)c1ccccc1,outcome,,inactive; censored for cell count
CCCCN(Cc1ccc(C(=O)NO)cc1)C(=O)Nc1ccccc1,z-score,[1],-0.413 (inactive)
same,z-score,[2],-0.344 (inactive)
same,z-score,[3],0.545 (inactive)
same,z-score,[4],1.99 (active)
same,cell count,[1],5840
same,cell count,[2],5790
same,cell count,[3],4990
same,cell count,[4],3280
CC(C)(C)CCN1C[C@@H]2C(CNC(=O)c3cc(Cl)cc(Cl)c3)[C@@H]2C1 (some centres not stated),z-score,[1],0.249 (inactive)
same,z-score,[2],-0.0169 (inactive)
same,z-score,[3],-0.303 (inactive)
same,z-score,[4],-0.298 (inactive)
same,cell count,[1],4670
same,cell count,[2],5180
same,cell count,[3],5270
same,cell count,[4],4390
CCCCC[C@H](O)/C=C/[C@@H]1[C@H]2CC(CCCCC(=O)O)O[C@H]2C[C@H]1O (some centres not stated),z-score,,-0.784 (inactive)
same,cell count,,6080
O=C(NC(=O)c1c(F)cccc1Cl)NC1c2ccccc2-c2ccccc21,z-score,[5],-0.18 (inactive)
same,z-score,[6],-0.113 (inactive)
same,z-score,[7],-0.216 (inactive)
same,z-score,[4],-0.278 (inactive)
same,cell count,[5],6490
same,cell count,[6],6240
same,cell count,[7],6190
same,cell count,[4],5520
CC(C=CC1=C(C)CCCC1(C)C)=CC=CC(C)=CC(=O)O,z-score,[5],-0.113 (inactive)
same,z-score,[6],-0.063 (inactive)
same,z-score,[7],-0.22 (inactive)
same,z-score,[4],0.0473 (inactive)
same,cell count,[5],5180
same,cell count,[6],5150
same,cell count,[7],5430
same,cell count,[4],4870
O=C1NC(=O)/C(=C/c2ccc3nccnc3c2)S1,z-score,,0.662 (inactive)
same,cell count,,4050
O=C1NC(=O)C(=Cc2ccc3nccnc3c2)S1,z-score,[1],-0.0169 (inactive) and -0.181 (inactive)
same,z-score,[2],0.573 (inactive) and -0.161 (inactive)
same,z-score,[3],1.47 (inactive) and -0.299 (inactive)
same,z-score,[4],2.46 (active) and -0.465 (inactive)
same,cell count,[1],4280 and 5470
same,cell count,[2],4140 and 5420
same,cell count,[3],3800 and 5820
same,cell count,[4],2300 and 3900
O=C1NC(=O)/C(=C/c2ccc3c(c2)OC(F)(F)O3)S1,z-score,,0.349 (inactive)
same,cell count,,4670
CCCCCCCCCCCCCCCC(=O)O,z-score,,-0.762 (inactive)
same,cell count,,5780
CCCCCCCCCCC(=O)O,z-score,[5],-0.0477 (inactive)
same,z-score,[6],0.267 (inactive)
same,z-score,[7],-0.0647 (inactive)
same,z-score,[4],0.212 (inactive)
same,cell count,[5],6640
same,cell count,[6],6810
same,cell count,[7],6810
same,cell count,[4],6380
CC(C)(CCCCCCCCCCC(C)(C)CC(=O)O)CC(=O)O,z-score,,2.9 (active)
same,cell count,,5040
COC1C(N(C)C(=O)c2ccccc2)C[C@@H]2O[C@]1(C)n1c3ccccc3c3c4c(c5c6ccccc6n2c5c31)C(=O)NC4 (some centres not stated),outcome,library stock 2 mM,inactive; censored for cell count
same,outcome,library stock 10 mM,inactive; censored for cell count
same,z-score,[1],0.298 (inactive)
same,z-score,[2],1.12 (inactive)
same,cell count,[1],5280
same,cell count,[2],4120
CCOC(=O)c1c(Cc2cccc(Cl)c2)[nH]c2c1cc(O)c1ccccc12,z-score,,0.267 (inactive)
same,cell count,,5070
CCCCC(C)(O)C/C=C/[C@H]1[C@H](O)CC(=O)[C@H]1CCCCCCC(=O)OC (some centres not stated),z-score,,-0.356 (inactive)
same,cell count,,5650
OCc1cc(C(O)CNCCCCCCOCCCCc2ccccc2)ccc1O (configuration not stated),z-score,[1],1.97 (active)
same,z-score,[2],1.87 (inactive)
same,z-score,[3],1.36 (inactive)
same,z-score,[4],1.79 (inactive)
same,cell count,[1],4600
same,cell count,[2],4730
same,cell count,[3],4660
same,cell count,[4],3230
NC(=O)c1cccc(-c2cccc(OC(=O)NCCCCCCc3ccccc3)c2)c1,z-score,,0.191 (inactive)
same,cell count,,4760
CC(C)NCC(O)c1ccc(O)c(O)c1 (configuration not stated),z-score,[5],0.406 (inactive)
same,z-score,[6],0.956 (inactive)
same,z-score,[7],0.578 (inactive)
same,z-score,[4],1.22 (inactive)
same,cell count,[5],6420
same,cell count,[6],6030
same,cell count,[7],6690
same,cell count,[4],6300
COc1cc(C2c3cc4c(cc3C(O)[C@H]3COC(=O)[C@@H]23)OCO4)cc(OC)c1OC (some centres not stated),outcome,library stock 2 mM,inactive; censored for cell count
same,outcome,library stock 10 mM,inactive; censored for cell count
same,z-score,[1],-0.602 (inactive)
same,z-score,[2],-0.324 (inactive)
same,cell count,[1],5600
same,cell count,[2],3990
O=C(O)CCC/C=C\C[C@@H]1[C@@H](/C=C/C(=O)CCc2ccccc2)[C@H](O)C[C@@H]1O,z-score,,0.328 (inactive)
same,cell count,,4980
CCCCC[C@H](O)/C=C/[C@H]1C=CC(=O)[C@@H]1C/C=C\CCCC(=O)O,z-score,,0.972 (inactive)
same,cell count,,5050
Oc1ccc(C=NN(Cc2ccccc2)Cc2ccccc2)cc1,z-score,[1],0.58 (inactive)
same,z-score,[2],0.621 (inactive)
same,z-score,[3],0.515 (inactive)
same,z-score,[4],1.23 (inactive)
same,cell count,[1],4430
same,cell count,[2],4410
same,cell count,[3],3940
same,cell count,[4],3600
CC1(C)OC2CO[C@@]3(COS(N)(=O)=O)OC(C)(C)OC3C2O1 (some centres not stated),z-score,[1],0.166 (inactive)
same,z-score,[2],0.0797 (inactive)
same,z-score,[3],0.165 (inactive)
same,z-score,[4],-0.169 (inactive)
same,cell count,[1],6240
same,cell count,[2],6200
same,cell count,[3],5750
same,cell count,[4],5940
CCCCCCCCCCCCCCCCC(=O)NCCO,z-score,,0.812 (inactive)
same,cell count,,5880
CC(N)c1ccc(C(=O)Nc2ccnc3[nH]ccc23)cc1 (configuration not stated),z-score,[1],0.0935 (inactive)
same,z-score,[2],-0.0384 (inactive)
same,z-score,[3],-0.229 (inactive)
same,z-score,[4],0.129 (inactive)
same,cell count,[1],5400
same,cell count,[2],5420
same,cell count,[3],5670
same,cell count,[4],3470
O=C(Cc1cccc(OC(F)(F)F)c1)Nc1ccc(CCCCc2nnc(NC(=O)Cc3ccccn3)s2)nn1,z-score,[5],1.3 (inactive)
same,z-score,[6],3.8 (active)
same,z-score,[7],4.04 (active)
same,z-score,[4],4.54 (active)
same,cell count,[5],5940
same,cell count,[6],4200
same,cell count,[7],4190
same,cell count,[4],3940
NC(=O)c1cnc(NC2CCCCC2N)nc1Nc1cccc(-n2nccn2)c1 (configuration not stated),z-score,[1],-0.155 (inactive)
same,z-score,[2],-0.103 (inactive)
same,z-score,[3],0.129 (inactive)
same,z-score,[4],0.743 (inactive)
same,cell count,[1],5260
same,cell count,[2],4840
same,cell count,[3],5390
same,cell count,[4],3000
CCCC[C@H](C)C[C@H](O)/C=C/[C@H]1[C@H](O)CC(=O)[C@@H]1CCCCC(CC(=O)O)OC (some centres not stated),z-score,,-0.235 (inactive)
same,cell count,,5180
CC(C)OC(=O)N1CCC(Oc2ncnc3c2cnn3-c2ccc(S(C)(=O)=O)cc2F)CC1,z-score,[5],-0.707 (inactive)
same,z-score,[6],-0.537 (inactive)
same,z-score,[7],-0.462 (inactive)
same,z-score,[4],-0.531 (inactive)
same,cell count,[5],7670
same,cell count,[6],7400
same,cell count,[7],7330
same,cell count,[4],7200
CCCCC/C=C\C/C=C\CCCCCCCC(=O)O[C@H](COC(=O)CCCCCCCCCCCCCCC)COP(=O)(O)OCCN,z-score,,-0.42 (inactive)
same,cell count,,5090
CC(C)(C)OC(=O)Nc1ccc(-c2cc(C(=O)NCCCCCCC(=O)NO)no2)cc1,z-score,,4.81 (active)
same,cell count,,3910
CC(C)(C)CC1NC(C(=O)NC2CCC(O)CC2)C(c2cccc(Cl)c2F)[C@]12C(=O)Nc1cc(Cl)ccc12 (some centres not stated),z-score,[5],-0.637 (inactive)
same,z-score,[6],-0.742 (inactive)
same,z-score,[7],-0.98 (inactive)
same,z-score,[4],-1.86 (inactive)
same,cell count,[5],7790
same,cell count,[6],7430
same,cell count,[7],8360
same,cell count,[4],7510
CC(C)(C)C(O)C=Cc1ccc2c(c1)OCO2 (configuration not stated),z-score,[1],0.0878 (inactive)
same,z-score,[2],0.509 (inactive)
same,z-score,[3],0.124 (inactive)
same,z-score,[4],0.138 (inactive)
same,cell count,[1],5100
same,cell count,[2],4800
same,cell count,[3],5050
same,cell count,[4],5260
CN1CCN(CCOc2cc(OC3CCOCC3)c3c(Nc4c(Cl)ccc5c4OCO5)ncnc3c2)CC1,outcome,library stock 10 mM,inactive; censored for cell count
same,z-score,[1],0.0594 (inactive) and -0.195 (inactive)
same,z-score,[2],0.376 (inactive) and 0.19 (inactive)
same,z-score,[3],1.62 (inactive) and 2.74 (active)
same,cell count,[1],4300 and 6110
same,cell count,[2],4050 and 5610
same,cell count,[3],3190 and 3140
O=C1C(c2ccccc2)N(c2ccc(Br)cc2)C(=O)N1c1ccc(Br)cc1 (configuration not stated),z-score,,-0.397 (inactive)
same,cell count,,4960
CC#CCC(C)C(O)C=CC1C(O)C[C@@H]2CC(=CCCCC(=O)O)C[C@@H]12 (some centres not stated),z-score,[1],-0.0626 (inactive)
same,z-score,[2],-0.295 (inactive)
same,z-score,[3],0.193 (inactive)
same,z-score,[4],0.43 (inactive)
same,cell count,[1],5530
same,cell count,[2],5750
same,cell count,[3],5230
same,cell count,[4],4650
